In all, about 9,900 sequences were measured (“r (bound/input frequency ratio)”: median about 0.7, highest 2% from about 6.5 on). Many of the other results were omitted from the sample, so the highest values are more common in it than they were.

We go through 8 molecules from publication PMC12864922, “TDP-43 directly inhibits mRNA accumulation in neurites through modulation of mRNA stability”.

The labels stand for the following.
B1: ENSMUSG00000061578.1085|Ksr2|91:95 (ssRNA)
RNA: GGGAGUUCUACAGUCCGACGAUCGCUUCGAUAUCCGCAUGCUAGAUUCUAUCCAGUGGCCAGCAAUACCCAAAAGCAGCCAACCAUGAAAAUAGAGGUUUGUAAUGUACAGAAGGCUGGGGGAGCUUUCAGGGCACACGCCAGUUAUGUACAGAUGUGAAGCUGAGGUCUGAAGGAAAUGGAGGAAGUAGGAAGAUCAGACUGGUUGAAUUAGAAGUCUGUCACUCUAGGUGCUAAGUGACCUUGGACCCAGUCAGUUCUUGGAUUUCUGUUGUAGCCCAGGCUAGCCUCGAACCCUUGAUCCCUCUUGCGGUCGCACUAGUGUGGAAUUCUCGGGUGUCAAGG
B2: ENSMUSG00000058297.27|Spock2 (ssRNA)
RNA: GGGAGUUCUACAGUCCGACGAUCGCUUCGAUAUCCGCAUGCUAAAGAGACCUGGACAACAGCAGGCAACUUAGCAAAUGGAUCCGGAAGUCAGUGCGGAGGACCCUGGCUCCAGUGGGGGAGGACUGGGGAGUGUGGCUUGUGUGUAUGUGUGAUAUGAGAUGUGUGUGUAUGAUGUGAGAUGUGAGUGUGUGAUGUGAGAUGUGUGUAUGUGAGAUGUGUGUGUGUGUGUGUGUGUGUGUGAUGUGAGUCACCCAAAGGUCCCUAUGUUAUUGAUUUUCAAAUGCACACUUUCACACACAAGCUCUUGCGGUCGCACUAGUGUGGAAUUCUCGGGUGUCAAGG
B3: ENSMUSG00000058297.28|Spock2 (ssRNA)
RNA: GGGAGUUCUACAGUCCGACGAUCGCUUCGAUAUCCGCAUGCUACCUGGACAACAGCAGGCAACUUAGCAAAUGGAUCCGGAAGUCAGUGCGGAGGACCCUGGCUCCAGUGGGGGAGGACUGGGGAGUGUGGCUUGUGUGUAUGUGUGAUAUGAGAUGUGUGUGUAUGAUGUGAGAUGUGAGUGUGUGAUGUGAGAUGUGUGUAUGUGAGAUGUGUGUGUGUGUGUGUGUGUGUGUGAUGUGAGUCACCCAAAGGUCCCUAUGUUAUUGAUUUUCAAAUGCACACUUUCACACACAAGGAUACACUCUUGCGGUCGCACUAGUGUGGAAUUCUCGGGUGUCAAGG
B4: ENSMUSG00000058297.29|Spock2 (ssRNA)
RNA: GGGAGUUCUACAGUCCGACGAUCGCUUCGAUAUCCGCAUGCUACAACAGCAGGCAACUUAGCAAAUGGAUCCGGAAGUCAGUGCGGAGGACCCUGGCUCCAGUGGGGGAGGACUGGGGAGUGUGGCUUGUGUGUAUGUGUGAUAUGAGAUGUGUGUGUAUGAUGUGAGAUGUGAGUGUGUGAUGUGAGAUGUGUGUAUGUGAGAUGUGUGUGUGUGUGUGUGUGUGUGUGAUGUGAGUCACCCAAAGGUCCCUAUGUUAUUGAUUUUCAAAUGCACACUUUCACACACAAGGAUACACUAACACUCUUGCGGUCGCACUAGUGUGGAAUUCUCGGGUGUCAAGG
B5: ENSMUSG00000058297.28|Spock2|83:87;91:104;113:124;138:144;153:162;168:193 (ssRNA)
RNA: GGGAGUUCUACAGUCCGACGAUCGCUUCGAUAUCCGCAUGCUACCUGGACAACAGCAGGCAACUUAGCAAAUGGAUCCGGAAGUCAGUGCGGAGGACCCUGGCUCCAGUGGGGGAGGACUGGGGACACACGCUACACACAUACACACAUAUGAGAACACACACAUACAUGUGAGAUGUGACACACACAUGUGAGAACACACAUACUGAGAACACACACACACACACACACACACACAUGUGAGUCACCCAAAGGUCCCUAUGUUAUUGAUUUUCAAAUGCACACUUUCACACACAAGGAUACACUCUUGCGGUCGCACUAGUGUGGAAUUCUCGGGUGUCAAGG
B6: ENSMUSG00000031028.414|Tub|94:98;228:232;234:246;252:260 (ssRNA)
RNA: GGGAGUUCUACAGUCCGACGAUCGCUUCGAUAUCCGCAUGCUAUUCUUUUUGGUCCUUGGCUGGGUAGCAAAUUGGUGAGAAGAGCAGCCUAGUCUGUAAGAGUGCAGGGCAGCUGGAACCUUAGGCAGCUCCUCUCAUACCUACCGGCUCCACACCCUAACACUCUCCACCCUCUGCUCCAAACCAGUUCUUCUGCAGAGUGGUGAUGUUAGCUUCCCCAGCUCCUCUCCAAGUCUAGCUUUUUCUGUCCUUCUGGCUCCAAGGUGCUCACACACACACACACACACACUGUCACACACACACUCUUGCGGUCGCACUAGUGUGGAAUUCUCGGGUGUCAAGG
B7: ENSMUSG00000031028.183|Tub (ssRNA)
RNA: GGGAGUUCUACAGUCCGACGAUCGCUUCGAUAUCCGCAUGCUAAGGGCACAUGUCUCUUGGUUACCUCACUGGUUAAUGGCAGAGUUGAGAACCUCAAAUUCUUUUGUUCCUACUGUUGCCCAGAAACUAGACUCUCUGACCUGCUAGGGUCUAUUCUGCAUGUCCUUUCUCUUCCCAGUUCCAGAGAUGAAACCCCUCCGAGUUAAUGUAUAAGGUUGGAAACCUUUCAGUAGGGAAUCAGGCAGUUCCCUGUUGAAAGUUGUCUGAGUUUUUGCACACCAUUCUGAUCUGAUGUGGCCUGUCUCUUGCGGUCGCACUAGUGUGGAAUUCUCGGGUGUCAAGG
B8: ENSMUSG00000028439.343|Fam219a (ssRNA)
RNA: GGGAGUUCUACAGUCCGACGAUCGCUUCGAUAUCCGCAUGCUACCAGUUCGCAUCCCCACCACUCAUCAUCUGGGCCCCAACGCUAGAACUCCCCCCACCGCAUCCCCACUGGGCUCUUUGACUCACCCUUCUAGAACAUGGGUGCCUCCUCUCUUUAGACUGCUGCCUUUGCCUCUGACUUCCUGUGGGAUUGAGAGCCAAGGGCCAGUGCCCUUGUGAGCGCACUAGUUCCGAAGCAGGCAAGGGCAUUAGGUGGUAUAUACAUAGCGGGUAGGGGUAGGAAGCUGGCAGCCUGCAGCUUCCUCUUGCGGUCGCACUAGUGUGGAAUUCUCGGGUGUCAAGG

For this assay, the target named is TDP-43 (Homo sapiens, UniProt Q13148 1-414). Briefly: RNA Bind-n-Seq with designed 260-mer pool; 25 mM Tris-HCl, 150 mM KCl, 3 mM MgCl2, BSA (printed 500 mg/mL), 20 units/mL SUPERase IN; pH not stated; 500 nM RNA pool, 1 h, 4 C; TDP-43 5, 50, 500 nM; high values mean tight binding. Particulars: protein: recombinant; tags: SBP (GST cleaved off with PreScission; pGEX-GST-SBP). In outline: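 Binding (R) is the ratio of each oligo's mapped-read-normalized abundance in the bound fraction to its abundance in the input. To obtain it, SBP-tagged recombinant TDP-43 (5, 50 or 500 nM) on streptavidin beads was incubated with 500 nM of an in vitro-transcribed 260-nt 3′ UTR oligo pool for 1 h at 4 °C in 25 mM Tris-HCl, 150 mM KCl, 3 mM MgCl2, BSA and SUPERase IN. The RNA retained after washing was released with biotin, then reverse transcribed, amplified by PCR and sequenced.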
TDP-43, sequence (Q13148 whole entry): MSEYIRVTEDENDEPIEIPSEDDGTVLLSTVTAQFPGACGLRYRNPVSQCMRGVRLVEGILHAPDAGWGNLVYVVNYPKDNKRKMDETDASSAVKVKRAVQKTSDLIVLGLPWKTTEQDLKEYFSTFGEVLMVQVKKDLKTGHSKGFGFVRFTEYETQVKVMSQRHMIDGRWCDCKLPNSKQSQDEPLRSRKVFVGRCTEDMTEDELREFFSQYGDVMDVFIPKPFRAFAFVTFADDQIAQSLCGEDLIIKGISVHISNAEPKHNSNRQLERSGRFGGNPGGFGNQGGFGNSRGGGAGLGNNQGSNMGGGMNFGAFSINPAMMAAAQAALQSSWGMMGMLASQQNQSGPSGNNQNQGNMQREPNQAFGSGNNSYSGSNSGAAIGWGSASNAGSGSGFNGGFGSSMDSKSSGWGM
On to B1, for which the binding signal was 0.868 R (bound/input frequency ratio).
Turning to B2, the binding signal was 6.12 R (bound/input frequency ratio).
For B3 the value was 6.8 R (bound/input frequency ratio); for B4, 6.82 R (bound/input frequency ratio).
In the case of B5, the binding signal was 3.52 R (bound/input frequency ratio).
B6: the binding signal was 2.86 R (bound/input frequency ratio).
Under B7 stands 0.952 R (bound/input frequency ratio); under B8, 0.735 R (bound/input frequency ratio).
